# dFosB act: activators of mouse delta FosB homodimer; P13346; purified delta FosB, TAMRA-CDK5 oligo fluorescence polarization; percent of positive-control signal above neutral wells; activation, % at 25 µM; hit rate 0.99% among 340,000;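 active = mean activation above about 17%, with every replicate also reaching it, limit read from the data, passing the limit was not always enough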
# Target sequence (P13346 whole entry, looked up): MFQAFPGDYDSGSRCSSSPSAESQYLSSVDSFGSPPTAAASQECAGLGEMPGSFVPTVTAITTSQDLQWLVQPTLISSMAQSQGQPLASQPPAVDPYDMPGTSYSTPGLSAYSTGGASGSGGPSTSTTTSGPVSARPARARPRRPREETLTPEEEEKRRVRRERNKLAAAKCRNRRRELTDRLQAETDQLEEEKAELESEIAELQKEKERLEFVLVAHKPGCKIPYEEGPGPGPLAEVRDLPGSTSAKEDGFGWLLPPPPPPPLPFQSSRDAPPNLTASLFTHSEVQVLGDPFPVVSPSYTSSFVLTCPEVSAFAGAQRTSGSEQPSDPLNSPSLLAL
# PvdQ acylase: P. aeruginosa PvdQ acylase inhibition; inhibition, % at 10 µM; AID 488965; hit rate 0.063% among 340,000; purified PvdQ acylase, fluorescence plate reader; in the data active = inhibition above about 30%, passing the limit was not always enough;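 note: 0% = vehicle neutral wells and 100% = reference inhibitor wells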
# SIRT5 block: blocks human SIRT5 desuccinylation of peptide. Q9NXA8. Purified SirT5, succinyl-peptide AMC, trypsin-coupled fluorescence. inhibition, % at 15 µM. hit rate 1.1% among 330,000. AID 652115; in the data active = inhibition above about 15%
# CDK5 p35 inh: blocks human CDK5/p35 kinase activity. Q00535+Q15078. Recombinant CDK5/p35, ADP-Glo luminescence, 60 min. inhibition, % at 10 µM. hit rate 0.01% among 330,000. AID 488839;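 active = highest replicate inhibition of at least 50% and at least 75% of replicates reaching 50%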;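 note: plate controls were DMSO neutral control for no effect and GW8510 at 10 µM for full effect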
# PglD DTNB: inhibitors of Campylobacter jejuni PglD acetyltransferase. purified PglD enzyme, DTNB colorimetric CoA detection. inhibition, % at 12.5 µM. hit rate 0.098% among 360,000. AID 602405; in the data active = inhibition above about 16%, passing the limit was not always enough
# FGF22 binding-1: binders of recombinant human FGF22 by thermal shift. SYPRO orange fluorescence; percent of sucrose octasulfate shift, DMSO zero. hit rate 1.5% among 340,000. activity (Tm shift, normalised), % at 9.99 µM. AID 651658. Q9HCT0;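 active = mean Tm shift, scaled 0 neutral to 100 positive control, at about 1.3% or above, every replicate too, limit read from the data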
# FGF22 binding-2: binders of human FGF22 by thermal shift; shares compounds with FGF22 binding-1; recombinant FGF22 thermal shift, SYPRO orange fluorescence; thermal shift activity, °C (ΔTm) at 38 µM; hit rate 2% among 1,000; AID 720646;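 active = fitted rise in melting shift crosses a set limit at or below the top valid dose tested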
# SYPRO no-protein: counter-screen for FGF22 binders: compound-only thermal shift, no protein; AC50, µM (highest dose often 38 µM); shares compounds with FGF22 binding-1; hit rate 2% among 1,000; compound-only SYPRO orange thermal shift counter-screen; AID 743019;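 active = rising signal whose fitted curve reaches the 0.54 level within the top valid dose, showing a melting point, actives reach about 13 µM in these data; inactive = the rest, including activity in the opposite direction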; note: value is where the raw curve crosses a fixed level and not half-maximal
# Active calls of the source: *; i = inactive; / = no result shown; ! = not confirmed by another sample; [ ] = dose if it differs, or a comment. Compounds with a hit are over-represented: about 2.8% of the library has one in this group of screens.
SMILES,dFosB act,PvdQ acylase,SIRT5 block,CDK5 p35 inh,PglD DTNB,FGF22 binding-1,FGF22 binding-2,SYPRO no-protein
O=C(CNC(=O)c1cccc(Br)c1)N/N=C/c1cc(Br)cc(Br)c1O,4,-5,2,1,5,1.7*,-0.14,i
Cc1ccc(S(=O)(=O)N(C)C[C@H]2Oc3ccc(NC(=O)Cn4cnnn4)cc3C(=O)N([C@H](C)CO)C[C@@H]2C)cc1,/,/,7,/,5,0,/,/
O=C(O)Cn1cc(/C=N/NC(=O)c2cc3cc(Br)ccc3o2)c2ccccc21,0,12,10,0,/,1.4*,-0.036,i
C[C@@H]1CN([C@@H](C)CO)C(=O)c2cc(Br)cnc2O[C@H]1CN(C)C(=O)C1CC1,/,/,5,/,-1,2.4*!,0.093,i
C[C@@H]1CN([C@@H](C)CO)C(=O)c2cccc(NS(=O)(=O)c3cn(C)cn3)c2O[C@@H]1CN(C)S(=O)(=O)c1ccc(Cl)cc1,/,/,7,/,2,1.5*,0.16,i
O=C(NN=Cc1ccc(O)cc1O)c1ccccc1NS(=O)(=O)c1cccs1,-3,1,6,0,-5,1.9*,0.24,i
Cc1ccc(S(=O)(=O)Nc2ccc3c(c2)C(=O)N([C@@H](C)CO)C[C@@H](C)[C@@H](CN(C)C(=O)CCC(F)(F)F)OCCCC[C@H](C)O3)cc1,/,/,5,/,-8,/,/,/
O=C(Nc1nc(-c2ccccn2)cs1)c1cc2ccccc2o1,-26,-1,-1,-1,-6,1.6*,-0.22,i
COc1cccc(NC(=O)N[C@H]2C=C[C@H](CC(=O)NCc3ccccn3)O[C@H]2CO)c1,/,/,-3,/,/,/,/,/
CN1C(=O)c2cc(NC(=O)c3cccc(F)c3)ccc2OC[C@@H]2O[C@H](CC(=O)NCc3ccccc3)CC[C@@H]21,/,/,/,/,6,2.2*,-0.46[42 µM],i
CC(=O)c1ccc(NS(=O)(=O)c2ccc(N)cc2)cc1,8,9,/,1,-9,25*,-0.036,i
O=C(NC(=S)NC1CCCC1)c1ccccc1,0,-17,-1,2,1,0,/,/
COc1ccc(NC(=O)c2ccc(-c3ccc([N+](=O)[O-])cc3)o2)cc1OC,-14,-29,3,-3,4,0,/,/
O=C(N[C@H]1CC[C@@H](CCNS(=O)(=O)c2ccc(F)cc2)O[C@H]1CO)C1CCCC1,/,/,0,/,1,9.7*,0.12[42 µM],i
O=C(C1CCCC1)N1CC2(C1)[C@@H](c1ccccc1)[C@H](CO)N2CCC(F)(F)F,/,/,1,/,/,/,/,/
O=C(Cc1ccccc1)N1CCC(c2ccccc2)C1 (configuration not stated),5,-4,-9,-1,/,0,/,/
O=C(c1ccccc1)N1CC2(C1)[C@@H](c1ccccc1)[C@@H](CO)N2C(=O)CC1CC1,/,/,-6,/,/,/,/,/
COc1ccc(S(=O)(=O)N(C)C[C@@H]2Oc3c(NC(=O)c4cc(C)nn4C)cccc3C(=O)N([C@H](C)CO)C[C@H]2C)cc1,/,/,1,/,4,1.3*,0.088[42 µM],i
COC(=O)COc1cc(OCC(=O)OC)c2c(C)c(Cl)c(=O)oc2c1,-16,-11,/,0,/,/,/,/
C[C@@H]1CN([C@H](C)CO)S(=O)(=O)c2ccc(-c3cccnc3)cc2O[C@@H]1CN(C)C(=O)CN(C)C,/,/,1,/,-2,0,/,/
COc1cccc(CNC(=O)C[C@@H]2CC[C@@H]3[C@@H](COc4ccc(NC(=O)c5cccs5)cc4C(=O)N3C)O2)c1,/,/,-1,/,4,0,/,/
O=C1Nc2cc(Cl)c(Cl)cc2N(O)N1c1ccc(Cl)cc1,-2,-2,-2,-1,1,28*,0.099,i
CO[C@H]1CC[C@H]2CCOc3ccc(C#N)cc3C(=O)N(C)C[C@H](C)C(=O)N(C)C[C@H]1O2,/,/,-4,/,-1,0,/,/
CO[C@H]1CN(C)C(=O)c2ccc(NC(=O)C3CC3)cc2OC[C@@H](C)N(CCC(F)(F)F)C[C@H]1C,/,/,2,/,-1,0,/,/
